Assay results: PubChem BioAssay AID1159580 (chemical genetic matrix, 2015)
Out of some 5,500 compounds screened, about 2,000 (36%) were called active. Roughly 18% stayed inconclusive and do not appear here. Cut-off read from the data, not from the text of the source: active = normalized growth mostly below about 0.91 (no sharp cut-off); inconclusive = no clear call, values can overlap the other calls; inactive = mostly above about 0.92. The list shows a part of the results.

Test: chemical genetic growth profiling, strain panel (AID 1159580);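 note: tested at 20 µM; growth read once vehicle control cultures reached saturation at 30 °C; 1 = growth at the plate median or of vehicle wells; lower values mean less growth of the strain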
Conditions: S. cerevisiae deletion strains, growth OD
[1] = locus YCL061C, strain MRC1, active compounds read low
[2] = locus YHR030C, strain SLT2, active compounds read low
[3] = locus YJL187C, strain SWE1, active compounds read low
[4] = locus YAL021C, strain ccr4, active compounds read low
[5] = locus YAL026C, strain drs2, active compounds read low
[6] = locus YAL030W, strain snc1, active compounds read low
[7] = locus YBL061C, strain skt5, active compounds read low
[8] = locus YBR009C, strain hhf1, active compounds read low
[9] = locus YBR023C, strain chs3, active compounds read low
[10] = locus YBR171W, strain sec66, active compounds read low
[11] = locus YBR231C, strain swc5, active compounds read low
[12] = locus YBR279W, strain paf1, active compounds read low
[13] = locus YCL011C, strain gbp2, active compounds read low
[14] = locus YCL016C, strain dcc1, active compounds read low
[15] = locus YCL069W, strain vba3, active compounds read low
[16] = locus YCR088W, strain abp1, active compounds read low
[17] = locus YDL005C, strain med2, active compounds read low
[18] = locus YDL040C, strain nat1, active compounds read low
[19] = locus YDR001C, strain nth1, active compounds read low
[20] = locus YDR069C, strain doa4, active compounds read low
[21] = locus YDR137W, strain rgp1, active compounds read low
[22] = locus YDR159W, strain sac3, active compounds read low
[23] = locus YDR297W, strain sur2, active compounds read low
[24] = locus YDR334W, strain swr1, active compounds read low
[25] = locus YDR335W, strain msn5, active compounds read low
[26] = locus YDR392W, strain spt3, active compounds read low
[27] = locus YEL003W, strain gim4, active compounds read low
[28] = locus YEL037C, strain rad23, active compounds read low
[29] = locus YEL061C, strain CIN8 (second series), active compounds read low
[30] = locus YER015W, strain faa2, active compounds read low
[31] = locus YER016W, strain bim1, active compounds read low
[32] = locus YER111C, strain swi4, active compounds read low
[33] = locus YER155C, strain BEM2 (second series), active compounds read low
[34] = locus YFR010W, strain ubp6, active compounds read low
[35] = locus YGL167C, strain pmr1, active compounds read low
[36] = locus YGL173C, strain kem1, active compounds read low
[37] = locus YGL227W, strain vid30, active compounds read low
[38] = locus YGL240W, strain doc1, active compounds read low
[39] = locus YGL253W, strain hxk2, active compounds read low
[40] = locus YHR013C, strain ard1, active compounds read low
[41] = locus YHR027C, strain rpn1, active compounds read low
[42] = locus YHR142W, strain chs7, active compounds read low
[43] = locus YJL092W, strain hpr5, active compounds read low
[44] = locus YJL095W, strain BCK1 (second series), active compounds read low
[45] = locus YJL115W, strain asf1, active compounds read low
[46] = locus YJL129C, strain trk1, active compounds read low
[47] = locus YJL154C, strain vps35, active compounds read low
[48] = locus YJL164C, strain tpk1, active compounds read low
[49] = locus YJL166W, strain qcr8, active compounds read low
[50] = locus YKL160W, strain elf1, active compounds read low
[51] = locus YKR026C, strain gcn3, active compounds read low
[52] = locus YKR091W, strain srl3, active compounds read low
[53] = locus YLL001W, strain dnm1, active compounds read low
[54] = locus YLL026W, active compounds read low
[55] = locus YLL041C, strain sdh2, active compounds read low
[56] = locus YLR027C, strain aat2, active compounds read low
[57] = locus YLR221C, strain rsa3, active compounds read low
[58] = locus YLR258W, strain gsy2, active compounds read low
[59] = locus YLR262C, strain YPT6 (second series), active compounds read low
[60] = locus YLR320W, strain mms22, active compounds read low
[61] = locus YLR342W, strain FKS1, active compounds read low
[62] = locus YLR357W, strain rsc2, active compounds read low
[63] = locus YLR370C, strain arc18, active compounds read low
[64] = locus YLR384C, strain iki3, active compounds read low
[65] = locus YML120C, strain ndi1, active compounds read low
[66] = locus YMR058W, strain fet3, active compounds read low
[67] = locus YMR125W, strain sto1, active compounds read low
[68] = locus YMR129W, active compounds read low
[69] = locus YMR205C, strain PFK2, active compounds read low
[70] = locus YMR231W, strain pep5, active compounds read low
[71] = locus YNL071W, strain lat1, active compounds read low
[72] = locus YNL209W, strain ssb2, active compounds read low
[73] = locus YNL248C, strain rpa49, active compounds read low
[74] = locus YNL322C, strain KRE1 (second series), active compounds read low
[75] = locus YNR049C, strain mso1, active compounds read low
[76] = locus YOR001W, strain rrp6, active compounds read low
[77] = locus YOR070C, strain gyp1, active compounds read low
[78] = locus YOR080W, strain dia2, active compounds read low
[79] = locus YOR083W, strain WHI5, active compounds read low
[80] = locus YOR106W, strain vam3, active compounds read low
[81] = locus YOR265W, strain rbl2, active compounds read low
[82] = locus YOR270C, strain vph1, active compounds read low
[83] = locus YOR290C, strain snf2, active compounds read low
[84] = locus YPL051W, strain arl3, active compounds read low
[85] = locus YPL078C, strain atp4, active compounds read low
[86] = locus YPL106C, strain sse1, active compounds read low
[87] = locus YPL240C, strain hsp82, active compounds read low

Measured: normalized growth

O=C1CC2(CCCC2)C(=O)N1CCNc1nccc(C(F)(F)F)n1
inactive: locus YAL013W, strain DEP1, active compounds read low 1.01 | locus YBR229C, strain ROT2, active compounds read low 0.991 | [1] 0.977 | locus YDL101C, strain DUN1, active compounds read low 0.985 | locus YDR150W, strain NUM1, active compounds read low 1.05 | locus YEL061C, strain CIN8, active compounds read low 1.01 | locus YGR078C, strain PAC10, active compounds read low 0.982 | [2] 0.994 | locus YHR087W, strain rtc3, active compounds read low 1.03 | [3] 0.995 | locus YJR043C, strain POL32, active compounds read low 0.999 | locus YJR075W, strain HOC1, active compounds read low 0.97 | locus YKL190W, strain CNB1, active compounds read low 0.984 | locus YLR039C, strain RIC1, active compounds read low 0.935 | locus YLR058C, strain SHM2 (second series), active compounds read low 0.975 | locus YLR085C, strain ARP6, active compounds read low 0.999 | locus YLR262C, strain YPT6, active compounds read low 0.972 | locus YML094W, strain GIM5, active compounds read low 1 | locus YMR219W, strain ESC1, active compounds read low 0.997 | locus YMR263W, strain SAP30, active compounds read low 1.01 | locus YNL128W, strain TEP1, active compounds read low 0.989 | locus YNL153C, strain GIM3, active compounds read low 1.01 | locus YNL298W, strain CLA4 (second series), active compounds read low 0.964 | locus YNL322C, strain KRE1, active compounds read low 0.993 | locus YNR030W, strain Alg12, active compounds read low 0.986 | locus YPL055C, strain LGE1, active compounds read low 1.03 | locus YPL241C, strain CIN2, active compounds read low 1 | locus YPR135W, strain CTF4, active compounds read low 0.941

COc1ccc(-c2oc3ccccc3c(=O)c2O)cc1OC
inactive: [17] 0.915 | [37] 0.949 | [2] 1.01 | locus YHR079C, strain IRE1, active compounds read low 0.983 | locus YJL095W, strain BCK1, active compounds read low 0.962 | locus YJR066W, strain TOR1, active compounds read low 0.948 | locus YLR113W, strain HOG1, active compounds read low 0.957 | [67] 0.932 | locus YNL183C, strain NPR1, active compounds read low 0.907 | locus YOR231W, strain MKK1, active compounds read low 0.996 | locus YPL256C, strain CLN2, active compounds read low 0.994
active: [4] 0.164 | [5] 0.512 | [6] 0.739 | [7] 0.631 | [8] 0.639 | [9] 0.587 | [10] 0.848 | [11] 0.509 | [12] 0.697 | [13] 0.617 | [14] 0.782 | [1] 0.753 | [15] 0.762 | [16] 0.865 | [18] 0.902 | [19] 0.914 | [20] 0.175 | [21] 0.505 | [22] 0.748 | locus YDR195W, strain ref2 0.809 | [23] 0.557 | [24] 0.524 | [25] 0.683 | [26] 0.553 | [27] 0.6 | [28] 0.692 | [29] 0.882 | [30] 0.4 | [31] 0.826 | [32] 0.696 | [33] 0.687 | [34] 0.633 | [35] 0.742 | [36] 0.37 | [38] 0.772 | [39] 0.544 | [40] 0.466 | [41] 0.315 | [42] 0.533 | [43] 0.812 | [44] 0.548 | [45] 0.901 | [46] 0.721 | [47] 0.809 | [48] 0.497 | [49] 0.527 | [3] 0.635 | [50] 0.766 | [51] 0.915 | [52] 0.875 | [53] 0.692 | [54] 0.798 | [55] 0.85 | [56] 0.673 | [57] 0.644 | [58] 0.733 | [59] 0.371 | [60] 0.537 | [61] 0.61 | [62] 0.626 | [63] 0.785 | [64] 0.76 | [65] 0.72 | [66] 0.113 | [68] 0.825 | [69] 0.369 | [70] 0.555 | [71] 0.715 | [72] 0.222 | [73] 0.783 | [74] 0.776 | [75] 0.889 | [76] 0.678 | [77] 0.772 | [78] 0.445 | [79] 0.617 | [80] 0.203 | [81] 0.655 | [82] 0.32 | [83] 0.607 | [84] 0.371 | [85] 0.74 | [86] 0.572 | [87] 0.771

COc1cc(-c2oc3cc(O)ccc3c(=O)c2O)ccc1O
active: [4] 0.743 | [5] 0.873 | [9] 0.861 | [11] 0.826 | [12] 0.853 | [20] 0.774 | [21] 0.763 | locus YDR195W, strain ref2 1.18 [resistant] | [24] 0.887 | [30] 0.859 | [36] 0.86 | [39] 0.833 | [40] 0.814 | [41] 0.788 | [42] 0.827 | [48] 0.829 | [49] 0.895 | [3] 0.885 | [56] 0.902 | [57] 0.899 | [59] 0.748 | [62] 0.8 | [66] 0.306 | [70] 0.906 | [72] 0.647 | [77] 0.873 | [79] 0.85 | [80] 0.567 | [82] 0.542 | [84] 0.744
inactive: [6] 0.977 | [7] 0.926 | [8] 0.925 | [10] 1 | [13] 0.942 | [14] 0.961 | [1] 0.993 | [15] 0.987 | [16] 1.02 | [17] 1.03 | [18] 1.01 | [19] 1.02 | [22] 1.06 | [23] 0.958 | [25] 0.971 | [26] 0.868 | [27] 0.961 | [28] 0.972 | [29] 1 | [31] 0.986 | [32] 0.979 | [33] 0.977 | [34] 0.906 | [35] 0.995 | [37] 1.04 | [38] 1.04 | [43] 1.01 | [44] 0.967 | [45] 1.01 | [46] 0.911 | [47] 1 | [50] 0.912 | [51] 1.02 | [52] 1 | [53] 0.959 | [54] 0.954 | [55] 0.994 | [58] 0.935 | [60] 0.9 | [61] 0.966 | [63] 0.96 | [64] 0.987 | [65] 0.975 | [67] 1.11 | [68] 0.998 | [69] 0.926 | [71] 0.96 | [73] 0.968 | [74] 1.03 | [75] 1 | [76] 0.917 | [78] 1 | [81] 0.968 | [83] 0.888 | [85] 0.927 | [86] 0.935 | [87] 0.972
